The source of these data is PubChem BioAssay (Tox21).

Several values for one entry are separate records, joined by “and”; a condition that tells them apart may be missing. Identical values can stand only once. Results filed as inconclusive are left out. Activity calls are given as the source filed them. Unless noted, calls come from the whole dose curve; as a rule, active = well fitted curve in the direction sought with a large enough effect in the repeat runs; inconclusive = weak or mixed curves; inactive = no such curve, though single readings can be large; an effect the other way counts as inactive or inconclusive.

Test [1] is described as follows: qHTS assay to identify small molecule antagonists of the glucocorticoid receptor (GR) signaling pathway - cell viability counter screen (AID 720693). Note: nearly all actives have a fitted effect of over 55% in size. Background: qHTS replaces the single test concentration by a dilution series.
Test [2] can be described thus: qHTS assay for identifying genotoxic compounds that show differential cytotoxicity against isogenic chicken DT40 cell lines with known DNA damage response pathways - wild type cell line (AID 743012). Note: nearly all actives have a fitted effect of over 60% in size. Note: potency is the fitted concentration of half-maximal effect. The method, boiled down: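 Cytotoxicity in repair-proficient parental chicken DT40 cells serves as the comparator for Rad54/Ku70- and Rev3-deficient lines. Cells were exposed to compounds for 40 h at 37 C/5% CO2, and ATP-based luminescence (CellTiter-Glo) measured viability.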

A short description of test [3]: qHTS assay for identifying genotoxic compounds that show differential cytotoxicity against isogenic chicken DT40 cell lines with known DNA damage response pathways - Rad54/Ku70 mutant cell line (AID 743015). Note: nearly all actives have a fitted effect of over 60% in size. Note: potency is the fitted concentration of half-maximal effect.
Test [4] in a line: qHTS assay to identify small molecule antagonists of the androgen receptor (AR) signaling pathway - cell viability counter screen (AID 743033; note: nearly all actives have a fitted effect of over 45% in size).
A short description of test [5]: qHTS assay to identify small molecule antagonists of the androgen receptor (AR) signaling pathway using the MDA cell line - cell viability counter screen (AID 743041; note: nearly all actives have a fitted effect of over 45% in size). In outline:
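Using the breast carcinoma line MDA-kb2 AR-luc, test chemicals were co-incubated with R1881 for 16 h; CellTiter-Fluor reagent, added at 15.5 h, provided a fluorescence measure of live cells.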

Test [6] in a line: qHTS assay to identify small molecule antagonists of the thyroid receptor (TR) signaling pathway - cell viability counter screen (AID 743064). Note: nearly all actives have a fitted effect of over 50% in size. Note: potency is the fitted concentration of half-maximal effect. The method, boiled down: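 Viability of T3-stimulated (1 nM final) GH3.TRE-Luc cells is measured by CellTiter-Fluor fluorescence after 23.5 h compound exposure at 37 °C plus 30 min reagent incubation.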
The nature of test [7]: qHTS assay to identify small molecule antagonists of the thyroid receptor (TR) signaling pathway (AID 743065). Note: nearly all actives have a fitted effect of over 55% in size. Note: potency is the fitted concentration of half-maximal effect. In outline: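 Antagonism measured as loss of luciferase signal in GH3 cells stably carrying a TRE-luciferase reporter, co-treated with compound and T3 (1 nM final) for 23.5 h at 37 C. Viability was read in the same well by CellTiter-Fluor.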
Test [8] relates to thyroid hormone receptor (rat, GH3 cells). The test can be described thus: qHTS assay to identify small molecule agonists of the thyroid receptor (TR) signaling pathway (AID 743066; calls by dose curve).
Test [9] deals with Estrogen receptor (Homo sapiens) (UniProt P03372). The test can be described thus: qHTS assay to identify small molecule antagonists of the estrogen receptor alpha (ER-alpha) signaling pathway (AID 743069; active = well fitted curve in the direction sought with a large enough effect in the signal ratio in the repeat runs, not every such curve was filed as active; the % refers to the signal ratio). In outline: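 Fluorescence intensity from a beta-lactamase FRET substrate served as the read-out. Cells: HEK293 with stably integrated ER-alpha-UAS-bla reporter. Agonist 17beta-estradiol was co-added with compounds; incubation 18 hr at 37C, substrate 2 hr at room temperature.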
Estrogen receptor (Homo sapiens), sequence (P03372 whole entry, looked up): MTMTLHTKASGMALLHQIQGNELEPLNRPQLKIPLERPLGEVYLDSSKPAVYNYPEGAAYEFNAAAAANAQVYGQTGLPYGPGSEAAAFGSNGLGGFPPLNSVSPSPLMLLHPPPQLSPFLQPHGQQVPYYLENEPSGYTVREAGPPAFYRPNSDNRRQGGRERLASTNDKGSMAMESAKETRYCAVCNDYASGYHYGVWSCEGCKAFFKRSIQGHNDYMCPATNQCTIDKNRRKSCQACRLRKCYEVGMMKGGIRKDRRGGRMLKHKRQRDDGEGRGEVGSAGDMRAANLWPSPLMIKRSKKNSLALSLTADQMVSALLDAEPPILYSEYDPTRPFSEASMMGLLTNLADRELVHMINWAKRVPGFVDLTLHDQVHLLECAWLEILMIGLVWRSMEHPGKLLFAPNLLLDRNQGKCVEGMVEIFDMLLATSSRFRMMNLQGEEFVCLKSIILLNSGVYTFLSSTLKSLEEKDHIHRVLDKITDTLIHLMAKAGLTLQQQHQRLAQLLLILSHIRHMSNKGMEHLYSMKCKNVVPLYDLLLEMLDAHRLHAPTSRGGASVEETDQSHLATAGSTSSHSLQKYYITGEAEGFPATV

A short description of test [10]: qHTS assay to identify small molecule antagonists of the estrogen receptor alpha (ER-alpha) signaling pathway - cell viability counter screen (AID 743074; calls by dose curve; note: nearly all actives have a fitted effect of over 45% in size).
Test [11] has as its target Estrogen receptor (Homo sapiens) (UniProt P03372). The test can be described thus: qHTS assay to identify small molecule agonists of the estrogen receptor alpha (ER-alpha) signaling pathway (AID 743075; calls by dose curve).
The target is the same in test [12]. The test can be described thus: qHTS assay to identify small molecule agonists of the estrogen receptor alpha (ER-alpha) signaling pathway using the BG1 cell line (AID 743079). Note: nearly all actives have a fitted effect of over 20% in size. Note: potency is the fitted concentration of half-maximal effect.
Test [13] is described as follows: qHTS assay to identify small molecule antagonists of the estrogen receptor alpha (ER-alpha) signaling pathway using the BG1 cell line (AID 743080; calls by dose curve;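 note: BG1 cells stimulated with 17beta-estradiol alongside compound; series mostly up to about 70 µM; nearly all actives have a fitted effect of over 25% in size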). In outline:
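Readout is ONE-Glo luminescence, taken 30 min at room temperature after reagent addition, preceded by a CellTiter-Fluor viability read; BG1-Luc-4E2 cells had received compound and 17beta-estradiol for 21.5 h at 37 C.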

Test [14] can be described thus: qHTS assay to identify small molecule antagonists of the estrogen receptor alpha (ER-alpha) signaling pathway using the BG1 cell line - cell viability counter screen (AID 743081).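 Note: compound given together with 17beta-estradiol as the ER stimulus; series mostly up to about 70 µM; nearly all actives have a fitted effect of over 45% in size.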
For test [15], the target named is Aromatase (Homo sapiens) (UniProt P11511). The test can be described thus: qHTS assay to identify aromatase inhibitors (AID 743083). Note: series mostly up to about 70 µM; nearly all actives have a fitted effect of over 55% in size.
Aromatase (Homo sapiens), sequence (P11511 whole entry, looked up): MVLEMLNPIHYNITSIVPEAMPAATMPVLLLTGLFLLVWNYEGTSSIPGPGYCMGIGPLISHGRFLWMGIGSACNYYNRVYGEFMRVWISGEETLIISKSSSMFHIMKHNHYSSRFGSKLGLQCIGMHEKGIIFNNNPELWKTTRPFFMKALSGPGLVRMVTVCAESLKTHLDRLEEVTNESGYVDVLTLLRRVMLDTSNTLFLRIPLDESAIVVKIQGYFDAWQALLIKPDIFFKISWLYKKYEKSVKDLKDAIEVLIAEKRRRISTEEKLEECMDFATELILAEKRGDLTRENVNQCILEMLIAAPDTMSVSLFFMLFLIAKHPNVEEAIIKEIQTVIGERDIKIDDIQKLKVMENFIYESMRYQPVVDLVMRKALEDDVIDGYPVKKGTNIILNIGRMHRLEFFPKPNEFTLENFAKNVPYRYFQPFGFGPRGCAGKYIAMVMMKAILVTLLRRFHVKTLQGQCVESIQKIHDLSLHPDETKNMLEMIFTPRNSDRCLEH
A short description of test [16]: qHTS assay to identify aromatase inhibitors - cell viability counter screen (AID 743084).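 Note: cells stimulated with testosterone during compound exposure; nearly all actives have a fitted effect of over 55% in size.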 Note: potency is the fitted concentration of half-maximal effect.
Test [17] has as its target Androgen receptor (Homo sapiens) (UniProt P10275). The test can be described thus: qHTS assay to identify small molecule antagonists of the androgen receptor (AR) signaling pathway (AID 743035; active = well fitted inhibition curve with a large enough effect in the signal ratio in the repeat runs, not every such curve was filed as active; the % refers to the signal ratio). In outline:
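Steps: seed AR-UAS-bla GripTite HEK293 cells, incubate 4 h at 37C; pin in test compound, then add agonist R1881; incubate 16 h at 37C; add LiveBLAzer B/G FRET substrate, 2 h at room temperature; read fluorescence.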

For test [18] the target is unchanged. The test can be described thus: qHTS assay to identify small molecule agonists of the androgen receptor (AR) signaling pathway using the MDA cell line (AID 743040; note: nearly all actives have a fitted effect of over 20% in size; note: potency is the fitted concentration of half-maximal effect). The method, boiled down:
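Stable MMTV-luciferase reporter in MDA-kb2 cells; note the promoter carries GR as well as AR response elements. 16 h compound treatment, 37C, 0% CO2; ONE-Glo luminescence endpoint.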

Test [19] is described as follows: qHTS assay for identifying genotoxic compounds that show differential cytotoxicity against isogenic chicken DT40 cell lines with known DNA damage response pathways - Rev3 mutant cell line (AID 743014). Note: nearly all actives have a fitted effect of over 55% in size. Note: potency is the fitted concentration of half-maximal effect.
The target in test [20] is Androgen receptor (Homo sapiens) (UniProt P10275). The test can be described thus: qHTS assay to identify small molecule agonists of the androgen receptor (AR) signaling pathway (AID 743036; active = well fitted activation curve with a large enough effect in the signal ratio in the repeat runs, with a control signal flat, not every such curve was filed as active; the % refers to the signal ratio). The method, boiled down: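 Screening used 2,000 AR-bla HEK293 cells per well, treated 16 h at 37C with test compounds in DMSO alongside positive and DMSO-only controls; beta-lactamase activity was then read by LiveBLAzer B/G FRET fluorescence after 2 h at room temperature.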
Androgen receptor (Homo sapiens), sequence (P10275 whole entry, looked up): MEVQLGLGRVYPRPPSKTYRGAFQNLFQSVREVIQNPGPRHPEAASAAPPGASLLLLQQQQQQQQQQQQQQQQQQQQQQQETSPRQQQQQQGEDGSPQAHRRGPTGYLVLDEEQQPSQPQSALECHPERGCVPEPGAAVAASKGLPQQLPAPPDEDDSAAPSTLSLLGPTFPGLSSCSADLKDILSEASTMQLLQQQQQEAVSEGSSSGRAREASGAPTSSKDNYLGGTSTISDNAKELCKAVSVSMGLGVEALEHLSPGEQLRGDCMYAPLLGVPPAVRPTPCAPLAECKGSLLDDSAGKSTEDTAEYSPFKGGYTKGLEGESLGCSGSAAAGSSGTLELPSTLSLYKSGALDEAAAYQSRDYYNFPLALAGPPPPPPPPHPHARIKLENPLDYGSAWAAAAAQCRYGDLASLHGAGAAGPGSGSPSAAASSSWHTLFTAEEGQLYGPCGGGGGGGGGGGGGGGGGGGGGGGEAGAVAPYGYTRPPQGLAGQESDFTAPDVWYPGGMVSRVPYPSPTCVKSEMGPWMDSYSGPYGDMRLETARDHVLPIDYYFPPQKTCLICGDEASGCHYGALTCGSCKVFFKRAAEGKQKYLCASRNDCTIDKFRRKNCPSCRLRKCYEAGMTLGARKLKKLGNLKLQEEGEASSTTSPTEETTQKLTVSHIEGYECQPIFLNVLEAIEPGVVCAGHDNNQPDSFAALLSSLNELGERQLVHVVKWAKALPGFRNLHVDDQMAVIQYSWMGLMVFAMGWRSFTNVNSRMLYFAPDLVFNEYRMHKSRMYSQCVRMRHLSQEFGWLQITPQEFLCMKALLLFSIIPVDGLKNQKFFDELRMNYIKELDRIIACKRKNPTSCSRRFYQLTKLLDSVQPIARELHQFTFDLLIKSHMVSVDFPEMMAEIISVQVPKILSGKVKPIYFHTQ

In the case of `O=C(CO)[C@@H](O)[C@H](O)[C@@H](O)CO`, the molecule was classed as inactive in test [1], in [4], in [8], in test [14] and in test [15]. In addition, the Potency entry in test [2], in [3], in test [5], in test [6], in test [7] and in test [9] was “inactive” throughout. Also, the Potency result in test [10], in test [11], in test [12], in [13] and in [16] was “inactive” each time.

Turning to `C=CC(C)(CCC=C(C)C)OC(=O)CC` (stereo unspecified), the molecule was classed as inactive in test [1], in test [4], in test [8], in [14] and in [15]. The Potency entry in test [2], in test [3], in test [5], in test [6], in test [7] and in [9] was “inactive” each time. Moreover, the Potency result in test [10], in test [11], in test [12], in test [13] and in [16] was “inactive” in each case.

Regarding `CC(C)NNC(=O)c1ccncc1`, the result in [1], in test [4], in test [8], in [14] and in test [15] was inactive. In addition, the Potency result in [2], in test [3], in [17], in test [18], in test [6] and in test [7] was “inactive” throughout. Further, the Potency result in test [10], in [13] and in [16] was “inactive” each time.

As for `CC(C)CCCO`, the molecule was called inactive in [1], in test [4], in [8], in test [14] and in test [15]. For the same molecule, the Potency result in test [2], in [3], in [5], in test [6], in test [7] and in test [9] was “inactive” throughout. Also, the Potency result in test [10], in test [11], in test [12], in test [13] and in test [16] was “inactive” throughout.

`C=CCOCC(O)CO` (stereo unspecified): the molecule was called inactive in test [1], in test [4], in [8], in test [14] and in [15]. In addition, the Potency entry in [2], in test [3], in test [5], in test [6], in test [7] and in test [9] was “inactive” each time. Moreover, the Potency result in [10], in test [11], in [12] and in test [16] was “inactive” in each case.

For the molecule `Cc1ccc(C(=O)Nc2ccc(S(=O)(=O)O)c3cc(S(=O)(=O)O)cc(S(=O)(=O)O)c23)cc1NC(=O)c1cccc(NC(=O)Nc2cccc(C(=O)Nc3cc(C(=O)Nc4ccc(S(=O)(=O)O)c5cc(S(=O)(=O)O)cc(S(=O)(=O)O)c45)ccc3C)c2)c1`, the outcome in test [1], in test [4], in test [8], in test [14] and in [15] was inactive. In addition, the Potency entry in test [2], in [19], in test [5], in test [6], in test [7] and in test [9] was “inactive” each time. Besides, the Potency result in test [11], in [12] and in test [16] was “inactive” in each case.

Take `CC/C=C\CCOC(C)OCC` (stereo unspecified): the call in test [1], in [4], in [8], in test [14] and in test [15] was inactive. In addition, the Potency entry in test [2], in test [3], in test [5], in test [6], in test [7] and in test [9] was “inactive” in each case. Besides, the Potency result in test [10], in [12] and in [16] was “inactive” each time.

For the molecule `O=C(CO)[C@@H](O)[C@H](O)[C@H](O)CO`, the outcome in test [1], in test [4], in test [8], in [14] and in test [15] was inactive. Further, the Potency result in [2], in test [3], in test [5], in [6], in test [7] and in test [9] was “inactive” throughout. For the same molecule, the Potency entry in test [10], in [11], in test [12], in [13] and in test [16] was “inactive” throughout.

In the case of `CCCCCCCC1CCCC1=O` (stereo unspecified), the result in [1], in test [4], in test [20], in test [8], in test [14] and in test [15] was inactive. The Potency result in [2], in [3], in [17], in test [18], in [5] and in [6] was “inactive” in each case. For the same molecule, the Potency entry in test [7], in [9], in test [10], in test [11], in test [12] and in test [13] was “inactive” each time. Further, the Potency entry in test [16] was “inactive”.

Regarding `CCCCCCCCCC[N+](C)(C)[O-]`, the molecule was called inactive in test [1], in [4], in [14] and in test [15]. Besides, the Potency is 24.3 µM (active) in test [2] and 13.7 µM (active) in test [19]. For the same molecule, the Potency result in test [17], in test [18], in [5], in test [6], in test [9] and in [10] was “inactive” each time. In addition, the Potency entry in test [11], in [12], in test [13] and in [16] was “inactive” throughout.

On to `CCCCS(=O)(=O)N[C@@H](Cc1ccc(OCCCCC2CCNCC2)cc1)C(=O)O`, for which the call in [1], in test [4], in test [8], in test [14] and in test [15] was inactive. Also, the Potency entry in test [2], in test [3], in [17], in test [18], in [5] and in test [6] was “inactive” in each case. For the same molecule, the Potency result in test [9], in test [11], in [12] and in test [16] was “inactive” throughout.

In the case of `CO[Si](C)(OC)c1ccccc1`, the molecule was classed as inactive in test [1], in [4], in [8], in test [14] and in test [15]. Moreover, the Potency result in test [2], in [3], in test [5], in [6], in test [7] and in [9] was “inactive” each time. The Potency entry in [10], in test [11], in test [12], in [13] and in [16] was “inactive” in each case.

For the molecule `CC(=O)N1C[C@H](O)C[C@H]1C(=O)O`, the call in test [1], in [4], in test [8], in test [14] and in [15] was inactive. The Potency result in test [2], in test [3], in test [17], in [5], in test [6] and in test [7] was “inactive” in each case. Moreover, the Potency entry in test [9], in [10], in test [13] and in test [16] was “inactive” in each case. Moreover, the Potency in test [18] was 26.6 µM (active); in [12], 10.6 µM (active).

Regarding `COC(=O)C1=C(C)NC(C)=C(C(=O)OC(C)C)C1c1cccc2nonc12` (stereo unspecified), the call in [1], in test [20], in test [8], in test [14] and in [15] was inactive. Besides, the Potency entry in test [2], in test [19], in test [17], in test [18], in test [5] and in test [6] was “inactive” in each case. The Potency entry in [7], in test [10] and in test [16] was “inactive” each time.

Consider `CC(=O)O[C@@]12CO[C@@H]1C[C@H](O)[C@@]1(C)C(=O)[C@H](O)C3=C(C)[C@@H](OC(=O)[C@H](O)[C@@H](NC(=O)OC(C)(C)C)c4ccccc4)C[C@@](O)([C@@H](OC(=O)c4ccccc4)[C@H]21)C3(C)C`, for which the molecule was classed as inactive in test [1], in test [4], in [8], in [14] and in test [15]. Besides, the Potency in test [2] is 0.0017 µM (active); in [3] it was 0.0027 µM (active); in test [6], 29.8 nM (active) and 106 nM (active); in test [7], 0.0298 µM (active); in test [16], 26.6 µM (active). Further, the Potency entry in [18], in test [5], in [9], in test [11] and in [12] was “inactive” in each case.

For `CC(=O)N[C@H]1[C@H]([C@H](O)[C@H](O)CO)OC(C(=O)O)=C[C@@H]1N=C(N)N`, the molecule was classed as inactive in [1], in test [4], in test [20], in test [8], in [14] and in test [15]. The Potency entry in test [2], in test [3], in test [17], in test [18], in test [5] and in test [6] was “inactive” throughout. Besides, the Potency entry in test [7], in test [9], in test [11], in test [12], in [13] and in [16] was “inactive” throughout.
